Data from PubChem BioAssay AID1159580 (chemical genetic matrix, 2015).
Among all 5,500 compounds or so, about 2,000 (36%) were called active. Inconclusive results (about 18%) are left out. No stated cut-off is given here; in the data, active means normalized growth mostly below about 0.91 (no sharp cut-off); inconclusive means no clear call, values can overlap the other calls; inactive means mostly above about 0.92. The list shows a part of the results.

Test: chemical genetic growth profiling, strain panel (AID 1159580);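 further: tested at 20 µM; growth read once vehicle control cultures reached saturation at 30 °C; 1 = growth at the plate median or of vehicle wells; lower values mean less growth of the strain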
Conditions: S. cerevisiae deletion strains, growth OD

Measured: normalized growth

O=S(=O)(Nc1cc(Cl)c(Cl)cc1Cl)c1cc(C(F)(F)F)cc(C(F)(F)F)c1
active: locus YHR030C, strain SLT2, hits give low values 0.71 | locus YLR113W, strain HOG1, hits give low values 0.818 | locus YPL256C, strain CLN2, hits give low values 0.813
inactive: locus YAR019C, strain CDC15, hits give low values 0.957 | locus YBL105C, strain PKC1, hits give low values 0.956 | locus YBR135W, strain CKS1, hits give low values 0.961 | locus YBR136W, strain MEC1, hits give low values 0.954 | locus YBR160W, strain CDC28, hits give low values 0.946 | locus YDL017W, strain CDC7, hits give low values 0.959 | locus YDL028C, strain MPS1, hits give low values 0.962 | locus YDL101C, strain DUN1, hits give low values 0.972 | locus YDL108W, strain KIN28, hits give low values 0.966 | locus YDL132W, strain cdc53, hits give low values 0.963 | locus YDL214C, strain PRR2, hits give low values 0.924 | locus YDR052C, strain DBF4, hits give low values 0.941 | locus YDR054C, strain cdc34, hits give low values 0.953 | locus YDR226W, strain ADK1, hits give low values 0.956 | locus YDR477W, strain SNF1, hits give low values 0.919 | locus YER123W, strain YCK3, hits give low values 0.882 | locus YER133W, strain GLC7, hits give low values 0.937 | locus YFL009W, strain cdc4, hits give low values 0.959 | locus YFL029C, strain CAK1, hits give low values 0.955 | locus YFR003C, strain YPI1, hits give low values 0.964 | locus YFR019W, strain FAB1, hits give low values 0.916 | locus YFR028C, strain CDC14, hits give low values 0.958 | locus YGR040W, strain KSS1, hits give low values 0.9 | locus YGR052W, strain FMP48, hits give low values 0.913 | locus YGR092W, strain DBF2, hits give low values 0.892 | locus YHR079C, strain IRE1, hits give low values 0.897 | locus YHR082C, strain KSP1, hits give low values 0.899 | locus YHR205W, strain SCH9, hits give low values 0.946 | locus YIL147C, strain SLN1, hits give low values 0.963 | locus YJL095W, strain BCK1, hits give low values 0.963 | locus YJL128C, strain PBS2, hits give low values 0.969 | locus YJL157C, strain FAR1, hits give low values 0.892 | locus YJR016C, strain ILV3, hits give low values 0.968 | locus YJR066W, strain TOR1 (second series), hits give low values 0.92 | locus YJR066W, strain TOR1, hits give low values 0.976 | locus YKL048C, strain ELM1, hits give low values 0.906 | locus YKL067W, strain YNK1, hits give low values 0.935 | locus YKL101W, strain HSL1, hits give low values 0.902 | locus YKL193C, strain SDS22, hits give low values 0.963 | locus YKL203C, strain TOR2, hits give low values 0.955 | locus YLR133W, strain CKI1, hits give low values 0.903 | locus YLR403W, strain SFP1, hits give low values 0.916 | locus YML070W, strain DAK1, hits give low values 0.911 | locus YMR001C, strain CDC5, hits give low values 0.96 | locus YMR205C, strain PFK2 (second series), hits give low values 0.954 | locus YMR277W, strain FCP1, hits give low values 0.963 | locus YNL006W, strain LST8, hits give low values 0.966 | locus YNL020C, strain ARK1, hits give low values 0.89 | locus YNL161W, strain CBK1, hits give low values 0.962 | locus YNL183C, strain NPR1, hits give low values 0.916 | locus YNL207W, strain RIO2, hits give low values 0.948 | locus YNL222W, strain SSU72, hits give low values 0.962 | locus YNL307C, strain MCK1 (second series), hits give low values 0.874 | locus YOL078W, strain AVO1, hits give low values 0.959 | locus YOL136C, strain PFK27, hits give low values 0.871 | locus YOR061W, strain CKA2, hits give low values 0.93 | locus YOR119C, strain RIO1, hits give low values 0.983 | locus YOR231W, strain MKK1, hits give low values 0.913 | locus YOR329C, strain SCD5, hits give low values 0.963 | locus YPL031C, strain PHO85, hits give low values 0.917 | locus YPL153C, strain RAD53, hits give low values 0.921 | locus YPL204W, strain HRR25, hits give low values 0.881 | locus YPL209C, strain IPL1, hits give low values 0.952 | locus YPR025C, strain CCL1, hits give low values 0.962 | locus YPR106W, strain ISR1, hits give low values 0.946 | locus YPR111W, strain DBF20, hits give low values 0.944 | strain NNK1, hits give low values 0.956 | strain TSCII, hits give low values 0.956
